We go through 17 molecules from PubChem BioAssay (NCATS).

Test [1] concerns Zika virus NS2B-NS3 protease (unlinked complex). Nature of the test: Primary screen GU Rhodamine qHTS for Zika virus inhibitors: Unlinked NS2B-NS3 protease assay (AID 1347159). Further: on the % scale 0 is the no-effect control and ±100 the full control effect; nearly all actives have a fitted effect of over 60% in size. The essentials:
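Buffer 10 mM Tris-HCl pH 8.0, 0.01% Tween 20. Unlinked protease 25 nM; compound preincubation 15 min, RT, protected from light. Substrate Rhod110, 1.5 microM; ~15% conversion in 15 min.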
For orientation: qHTS replaces the single test concentration by a dilution series.

In test [2] the test system is Zika virus NS2B-NS3 protease (linked construct). The test is described as follows: Primary screen NINDS Rhodamine qHTS for Zika virus inhibitors (AID 1347160). Further: on the % scale 0 is the no-effect control and ±100 the full control effect; nearly all actives have a fitted effect of over 55% in size. The procedure, abridged:
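Aprotinin served as in-plate control. Conditions: 25 nM linked NS2B-NS3, pH 8.0 Tris buffer, titrated compounds, 15 min preincubation and 15 min reaction with 1.5 microM Rhod110 substrate at room temperature.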

In test [3] the target is Glutathione peroxidase 1 (Homo sapiens) (UniProt P07203). Nature of the test: Primary qHTS Assay for Inhibitors of Recombinant Selenoprotein Glutathione Peroxidase 1 (GPX1) (AID 1845191). Further: nearly all actives have a fitted effect of over 65% in size. Further: potency means the concentration at half of the fitted maximal effect. The procedure, abridged: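 NADPH consumption tracked by fluorescence at 340/450 nm between t=0 and t=15 min, room temperature. Final mix: 10 nM GPX1, 100 nM glutathione reductase, 1 mM GSH, 0.5 mM NADPH, 0.5 mM cumene hydroperoxide, 0.01% BSA; 30 min compound–enzyme preincubation.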
Glutathione peroxidase 1 (Homo sapiens), sequence (P07203 whole entry, looked up): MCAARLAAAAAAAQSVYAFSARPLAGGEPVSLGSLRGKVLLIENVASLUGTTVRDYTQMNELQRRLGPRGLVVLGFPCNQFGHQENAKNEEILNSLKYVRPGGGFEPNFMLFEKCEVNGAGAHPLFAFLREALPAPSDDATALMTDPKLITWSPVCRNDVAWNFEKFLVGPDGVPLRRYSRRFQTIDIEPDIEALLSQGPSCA

A short description of test [4]: Primary fluorescence-based thiol-reactive (MSTI) qHTS assay for identification of artifact compounds. (AID 1845221). Further: nearly all actives have a fitted effect of over 65% in size. Further: potency means the concentration at half of the fitted maximal effect. The procedure, abridged: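 Curve-fitted percent inhibition (4-parameter Hill) derived from fluorescence, Ex 525/Em 598 nm, scaled with Acetyl-MSTI and MSTI; 1 h incubation at room temperature.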
The nature of test [5]: Primary redox qHTS assay for identification of artifact compounds. (AID 1845223).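 Further: 0% = DMSO and 100% = reference compound.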 The essentials:
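Redox-cycling detection via DTT (250 uM final) oxidation coupled to Amplex Red (25 uM)/HRP (250 mU/mL) in HBSS. 15 min preincubation plus 30 min after DTT, room temperature. Ex/Em 525/598 nm; 4-parameter Hill fit against DMSO and 10 uM DA3003.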

Test [6] deals with KB-3-1. The test is described as follows: Cytotoxic Profiling of Annotated Libraries Using Quantitative High-Throughput Screening (AID 1296008). Further: nearly all actives have a fitted effect of over 60% in size. Further: potency means the concentration at half of the fitted maximal effect. On max response: on the % scale 0 is the no-effect control and ±100 the full control effect. The following applies: Five cell lines viability, CellTiter-Glo ATP luminescence, 48-72 h; max response: stronger effect = lower value. The procedure, abridged:
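Cytotoxicity was measured as CellTiter-Glo ATP luminescence, read after 10 min at room temperature. Compound treatment of the cells lasted 48 or 72 hr at 37 degrees Celsius in a qHTS format.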
Background: ATP-based viability assays read luminescence as a measure of living cells.

Test [7] deals with HeLa. Nature of the test: Primary qHTS to identify gynecologic anti-cancer compounds using libraries of approved drugs and bioactive compounds (AID 1345084). Further: nearly all actives have a fitted effect of over 55% in size. Further: potency means the concentration at half of the fitted maximal effect. The following applies: Gynecologic cancer cell panel viability, ATPlite luminescence, 48 h; series mostly up to 57.5 µM. The procedure, abridged: (§1)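 Cytotoxicity screen measuring ATP content by luciferase luminescence. Each compound is applied at five concentrations for 48 h at 37 C with 5% CO2.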

Test [8] deals with SKOV3. The description is as above. The following applies: Gynecologic cancer cell panel viability, ATPlite luminescence, 48 h; series mostly up to 57.5 µM. The procedure, abridged:
as §1

The nature of test [9]: Primary qHTS for inhibitors of nuclear receptor binding SET domain protein 2 (NSD2) in an RCH-ACV wild type WT cells (2C) (AID 1645877). Further: nearly all actives have a fitted effect of over 70% in size. Further: potency means the concentration at half of the fitted maximal effect.
Test [10] has as its system CRL-7250. The test is described as follows: qHTS assay to identify novel small-molecules to repurpose for Merkel cell carcinoma treatment (AID 1296009). Further: nearly all actives have a fitted effect of over 60% in size. The following applies: MCC and control cell lines, CellTiter-Glo viability, 72 h; series mostly up to 92 µM. The essentials:
(§2)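 Cell viability, measured as CellTiter-Glo luminescence, was normalized between DMSO and no-cell wells. The cells had been exposed to 8- or 11-point compound dilutions for 72 hr at 37 degree celsius.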

Test [11] has as its target Cytochrome P450 2D6 (Homo sapiens) (UniProt P10635). Nature of the test: Cytochrome P450 family 2 subfamily D member 6 (CYP2D6) small molecule antagonists: luciferase biochemical (cell-free) qHTS assay (AID 1645840; active means well fitted curve in the direction sought with a large enough effect in the repeat runs; an effect the other way counts as inactive or inconclusive; further: nearly all actives have a fitted effect of over 55% in size; further: potency means the concentration at half of the fitted maximal effect; on activity change, negative = inhibition: on the % scale 0 is the no-effect control and ±100 the full control effect). The procedure, abridged: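 P450-Glo CYP2D6 system: proluciferin substrate converted by enzyme to luciferin, read by luminescence proportional to activity. Enzyme-substrate mix with compound 10 min at room temperature, then NADPH regeneration 1 h before detection reagent.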

Test [12] addresses Cytochrome P450 2C9 (Homo sapiens) (UniProt P11712). The test is described as follows: Cytochrome P450 family 2 subfamily C member 9 (CYP2C9) small molecule antagonists: luciferase biochemical (cell-free) qHTS assay (AID 1645842; active means well fitted curve in the direction sought with a large enough effect in the repeat runs; an effect the other way counts as inactive or inconclusive; further: nearly all actives have a fitted effect of over 55% in size; further: potency means the concentration at half of the fitted maximal effect; on activity change, negative = inhibition: on the % scale 0 is the no-effect control and ±100 the full control effect). The procedure, abridged: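 P450-Glo CYP2C9 system: proluciferin substrate with enzyme in mix containing 0.4% BSA, 10 min at room temperature, then NADPH regeneration solution added and incubated 1 h at 37C. Detection reagent stopped reaction; luminescence read after 20 min as RLU.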

The nature of test [13]: P-glycoprotein substrates identified in KB-3-1 adenocarcinoma cell line, qHTS therapeutic library screen (AID 1346986). Further: nearly all actives have a fitted effect of over 60% in size. The procedure, abridged: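 Viability read by CellTiter-Glo after 72 h compound exposure in dose-response of KB-3-1 and KB-8-5-11 (P-gp-high) cells. Hits needed AC50 < 10 uM, >50% maximum response and curve class -1.1 to -2.4. Cherry-picks retested ± tariquidar, including pcDNA/MDR-19 HEK-293 pair.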

For test [14], the system named is HACAT. The test is described as follows: qHTS assay to identify novel small-molecules to repurpose for Merkel cell carcinoma treatment (AID 1296009). Further: nearly all actives have a fitted effect of over 60% in size. The following applies: MCC and control cell lines, CellTiter-Glo viability, 72 h; at 44.8 µM (top of the series) unless noted. The procedure, abridged:
as §2

Test [15] has as its target Guanidinoacetate N-methyltransferase (Homo sapiens) (UniProt Q14353). The test is described as follows: Confirmatory Screen for Target Class Profiling of Small Molecule Inhibitors of Methyltransferases (AID 1745852). Further: on the % scale 0 is the no-effect control and ±100 the full control effect. The following applies: activity change, negative = inhibition: at 57.3 µM (top of the series) unless noted.

The structures appear in SMILES notation. Inconclusive results are not listed. The source made the active and inactive calls. Unless noted, the call rests on the fitted dose curve; in most records, active means well fitted curve in the direction sought with a large enough effect; inconclusive means small, poorly fitted or top-dose-only effect, or another doubt; inactive means no such curve, though single readings can be large; an effect the other way counts as inactive or inconclusive.

Cytochrome P450 2D6 (Homo sapiens), sequence (P10635 whole entry, looked up): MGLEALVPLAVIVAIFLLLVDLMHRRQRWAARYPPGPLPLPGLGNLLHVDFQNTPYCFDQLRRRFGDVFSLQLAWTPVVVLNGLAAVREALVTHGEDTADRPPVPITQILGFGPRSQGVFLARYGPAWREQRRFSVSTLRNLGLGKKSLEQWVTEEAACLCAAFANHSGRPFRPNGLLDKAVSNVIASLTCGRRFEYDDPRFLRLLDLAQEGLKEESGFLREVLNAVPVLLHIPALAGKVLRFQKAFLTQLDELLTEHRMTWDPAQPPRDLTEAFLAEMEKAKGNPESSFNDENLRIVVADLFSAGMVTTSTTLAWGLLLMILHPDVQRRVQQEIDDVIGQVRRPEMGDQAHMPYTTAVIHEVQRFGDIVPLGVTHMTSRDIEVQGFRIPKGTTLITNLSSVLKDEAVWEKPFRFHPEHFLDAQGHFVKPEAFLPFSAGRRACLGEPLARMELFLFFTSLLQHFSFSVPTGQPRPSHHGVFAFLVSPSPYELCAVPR
Cytochrome P450 2C9 (Homo sapiens), sequence (P11712 whole entry, looked up): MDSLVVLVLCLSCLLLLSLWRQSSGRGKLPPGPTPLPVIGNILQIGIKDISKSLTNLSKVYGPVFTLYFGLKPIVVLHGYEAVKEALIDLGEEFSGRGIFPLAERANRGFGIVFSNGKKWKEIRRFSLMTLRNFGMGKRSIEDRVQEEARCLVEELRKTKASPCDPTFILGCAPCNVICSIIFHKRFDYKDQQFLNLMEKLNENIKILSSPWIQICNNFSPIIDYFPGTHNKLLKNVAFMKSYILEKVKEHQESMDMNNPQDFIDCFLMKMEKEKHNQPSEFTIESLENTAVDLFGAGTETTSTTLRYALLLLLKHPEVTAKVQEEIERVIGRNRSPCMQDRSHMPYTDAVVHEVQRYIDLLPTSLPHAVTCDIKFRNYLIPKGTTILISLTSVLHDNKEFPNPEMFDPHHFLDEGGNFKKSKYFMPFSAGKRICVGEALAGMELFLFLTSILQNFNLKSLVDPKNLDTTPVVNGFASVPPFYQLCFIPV

Turning to `CC(=O)OC[C@]12C[C@H](O)C(C)=C[C@H]1O[C@@H]1[C@H](O)[C@@H](O)[C@@]2(C)[C@]12CO2`, the Potency result in [1], in test [2], in test [3], in test [4] and in [5] was “inactive” in each case. The Potency was 2.27 µM (active) in test [6], 7.94 µM (active) in test [7] and 3.98 µM (active) in [8].

On to `CC(=O)O[C@@H]1[C@H]2CC[C@H]3[C@@](C)(O)[C@@H]4C[C@H](O)C(C)(C)[C@@]4(O)[C@H](O)C[C@@]13C[C@@]2(C)O`, for which the Potency entry in test [2], in [9], in [3], in [4], in test [5] and in test [10] was “inactive” in each case. Also, the Potency result in test [7] and in test [8] was “inactive” throughout. In addition, the max response in test [6] is 2.41% (inactive).

Take `COc1ccsc1CNCC[C@@]1(c2ccccn2)CCOC2(CCCC2)C1`: the Potency entry in [1], in test [11], in test [12], in test [9], in [3] and in test [4] was “inactive” each time. The Potency result in test [5], in [7] and in test [8] was “inactive” in each case. Also, in [6], the max response is 9.07% (inactive).

As to `C=CC(C)(C)c1[nH]c2c(CC=C(C)C)cc(CC=C(C)C)cc2c1C[C@@H]1NC(=O)[C@H](C)NC1=O`, the Potency result in [13], in test [1], in [2], in test [9], in test [3] and in [4] was “inactive” in each case. The Potency entry in [5], in [7] and in test [8] was “inactive” in each case. Besides, in test [6], the molecule was classed as inactive.

Consider `COc1cc(O)c2c(c1)/C=C/C[C@@H](O)[C@@H](O)C(=O)CCC[C@H](C)OC2=O`, for which the Potency entry in test [1], in [3], in [4], in test [5], in [7] and in test [8] was “inactive” throughout. The max response in [6] was 5.8% (inactive).

With `CCC(C)(O)C1(C(=O)O)COC(=O)C1` (configuration not stated), the Potency entry in [13], in test [2], in test [3], in test [5], in test [7] and in [8] was “inactive” throughout. Further, the outcome in [6] was inactive. In addition, the outcome in test [14] was “inactive [at 92 µM]”.

For `CC1(C)C(=O)N(c2ccc(C#N)c(C(F)(F)F)c2)C(=O)N1CCCCO`, the Potency result in test [11], in [9], in [3], in [4], in test [5] and in [7] was “inactive” each time. Further, the Potency entry in [8] was “inactive”. For the same molecule, the Potency in test [12] is 10.7 µM (active). For the same molecule, the max response in test [6] is -3.73% (inactive).

For `CC[C@H]1C2CC3[C@@H]4N(C)c5ccccc5[C@]45C[C@@H]([C@H]2[C@H]5O)N3[C@H]1O`, the Potency entry in [1], in [2], in test [9], in test [3], in [7] and in test [8] was “inactive” each time. Also, the max response in test [6] was 2.51% (inactive). Besides, the outcome in [14] was inactive.

For the molecule `N#Cc1ccc([C@H]2CCCC[C@H]2O)cc1C(F)(F)F`, the Potency result in [1], in test [2], in test [9], in test [3], in test [4] and in test [5] was “inactive” throughout. Moreover, in [7], the Potency entry is “inactive”. Also, in [12], the Potency is 26.8 µM (active). Besides, the max response in [6] was -5.63% (inactive).

As for `CC[C@H]1C[C@@H]2CC[C@@H](O2)[C@@H](C)C(=O)O[C@H](CC)C[C@H]2CC[C@H](O2)[C@H](C)C(=O)O[C@@H](C)C[C@@H]2CC[C@@H](O2)[C@@H](C)C(=O)O[C@H](CC)C[C@H]2CC[C@H](O2)[C@H](C)C(=O)O1`, the Potency result in test [2], in [3] and in test [5] was “inactive” in each case. For the same molecule, the Potency in test [9] was 0.0136 µM (active); in [6] it was 0.0153 µM (active); in test [7] it was 0.562 µM (active); in [8], 0.251 µM (active).

Consider `Cc1c(N2C(=O)[C@@H]3[C@H](O)CCN3C2=O)ccc(C#N)c1Cl`, for which the Potency entry in test [1], in [2], in test [11], in test [9], in test [4] and in test [7] was “inactive” each time. Moreover, the max response in test [6] is -9.81% (inactive). Further, the molecule was classed as inactive in test [14].

Take `CS[C@]1(CO)C(=O)N2[C@H]3C(=CC=C[C@@H]3O)C[C@@]2(SC)C(=O)N1C`: the Potency result in [13], in [3], in [10], in [7] and in test [8] was “inactive” throughout. In addition, the call in test [6] was inactive.

As to `CC1=CC2(O)/C=C/C(C)(O)C(O)C(O)/C=C/C(=O)OC23C(=O)NC(CC(C)C)C3C1C` (configuration not stated), the Potency entry in test [13], in test [1], in test [3], in test [5], in [7] and in test [8] was “inactive” throughout. The Potency in [4] is 10.3 µM (active). The molecule was classed as inactive in test [6]. The outcome in test [14] is “inactive [at 17.4 µM]”.

With `C=C1[C@@]23C(=O)O[C@H](C)[C@]24O[C@@]2(C(=C)[C@]5(C=CC(=O)OC5(C)C)CC[C@]32C)[C@H](O)[C@@]1(C)OC4=O`, the Potency result in test [9], in test [3], in [4], in test [7] and in test [8] was “inactive” in each case. Further, the max response in [6] was -4.55% (inactive). The outcome in test [14] is “inactive [at 17.4 µM]”.

`C[C@]12CCC(=O)C=C1CC[C@@H]1[C@@H]2[C@@H](O)C[C@]2(C)C(=O)CC[C@@H]12`: the Potency result in test [1], in test [2], in [9], in test [3], in [5] and in test [10] was “inactive” in each case. Further, the Potency entry in test [8] was “inactive”. Moreover, in [6], the max response is 6.55% (inactive).

`C1=C(c2cnc[nH]2)c2ccsc2CC1`: the Potency result in [1], in [2] and in test [5] was “inactive” in each case. For the same molecule, the Potency in test [11] was 12 µM (active); in test [12] it was 3.38 µM (active); in [3] it was 20.2 µM (active); in test [4], 10.6 µM (active). Further, in test [6], the max response was -3.3% (inactive). The outcome in test [14] was inactive.

For the molecule `COc1cc(N2CCN(C)CC2)ccc1N`, the Potency result in test [1], in test [2], in test [11], in test [12], in test [3] and in test [7] was “inactive” each time. In addition, the Potency result in test [8] is “inactive”. Also, the activity change, negative = inhibition in test [15] is -4.23%. The Potency in test [4] was 1.19 µM (active). Besides, the max response in test [6] is -1.04% (inactive).
